BJeLR viability = BJeLR cell viability loss. BJeLR (HRASV12) viability, CellTiter-Glo ATP luminescence, 48 h. inhibition, % (test concentration not listed). 300,000 tested, 0.17% active; in the data active = inhibition above about 50%
Mtb FBA inh = inhibits M. tuberculosis FBA enzyme; 360,000 tested, 2.3% active; purified M. tuberculosis FBA, fluorescence read-out; AID 588726; inhibition, % at 1 µM; in the data active = inhibition above about 27%;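 note: 0% = vehicle and 100% = reference inhibitor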
Target sequence (P9WQA3 whole entry, looked up): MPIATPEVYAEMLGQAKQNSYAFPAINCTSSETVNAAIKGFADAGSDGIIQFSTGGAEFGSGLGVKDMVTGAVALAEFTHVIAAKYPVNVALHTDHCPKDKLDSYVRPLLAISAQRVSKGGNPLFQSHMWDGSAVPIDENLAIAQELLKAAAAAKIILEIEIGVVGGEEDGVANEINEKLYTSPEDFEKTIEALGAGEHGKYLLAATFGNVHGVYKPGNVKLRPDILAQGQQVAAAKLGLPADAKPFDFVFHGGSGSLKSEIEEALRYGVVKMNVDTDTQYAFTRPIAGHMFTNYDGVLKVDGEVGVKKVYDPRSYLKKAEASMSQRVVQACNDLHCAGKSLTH
PrP 5UTR inh = inhibition of PrP 5' UTR reporter expression; cell-based PrP 5' UTR mRNA reporter, plate reader; inhibition, % (test concentration not listed); 340,000 tested, 0.35% active; in the data active = inhibition above about 52%; note: 0 = median of the neutral control wells
PfHsp40 yeast = compounds rescuing yeast from Plasmodium falciparum HSP40 toxicity. S. cerevisiae expressing PfHsp40, growth rescue, ATP luminescence. growth rescue, % at 12.5 µM. 340,000 tested, 0.68% active; in the data active = growth rescue above about 28%, passing the limit was not always enough;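 note: yeast W303a lacking pdr1 and pdr3 grown in galactose medium; growth measured after three days at 30 °C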
GDH-TPI inh = inhibits GDH-TPI coupling enzymes, artifact for Mtb FBA screen; AID 588335; GDH-TPI coupled enzyme counterscreen, NADH absorbance; inhibition, % at 4.8 µM; 360,000 tested, 1.2% active; in the data active = inhibition above about 30%;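 note: 0% = DMSO wells and 100% = wells lacking the enzyme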
PrPC surface inh = inhibitors of human cell surface prion protein PrPC. inhibition, % at 13.8 µM. P04156. AID 720596. TR-FRET read-out. 370,000 tested, 0.43% active; in the data active = inhibition above about 24%; note: 0% = median of the test wells and 100% = reference compound wells
Active calls of the source: *; nt = not tested or not shown; + = active, no number. The list is not random: actives were taken first. Their share in the collection is about 4.5%.

SMILES	BJeLR viability	Mtb FBA inh	PrP 5UTR inh	PfHsp40 yeast	GDH-TPI inh	PrPC surface inh
CNc1ncc(C(=O)c2ccc(Cl)c(Cl)c2)s1	-5.2	-0.9	-55.6	0.8	34.1*	6.3
CC(=O)NC(Cc1ccc(N(CCCl)CCCl)cc1)C(=O)O (centres undefined)	1.6	0.9	-6.9	0.3	8.1	-3.3
C=C1CCC2C(C)(C)[C@@H](O)CC[C@@]2(C)[C@@H]1COc1ccc2ccc(=O)oc2c1 (some centres undefined)	2.1	23.6	-14.6	4.7	14.7	-22.0
C/C(=N\Nc1ncnc2sc(C)c(C)c12)c1ccccn1	79.7*	-2.6	18.3	20.0	22.5	1.2
CCCOC(=O)c1c(NC(=O)C2C3C=CC(C3)C2C(=O)O)sc2c1CCC(C)C2 (centres undefined)	10.0	11.1	-4.7	-1.7	-4.7	-6.8
COc1cc(C2(c3ccc(O)c(OC)c3)C(=O)Nc3c(Br)cc(Br)cc32)ccc1O	-11.9	-1.1	-15.0	65.7*	-2.2	0.3
COc1ccc(C(CC(=O)O)NC(=O)c2cccs2)cc1 (centres undefined)	0.9	-0.5	-7.4	-0.1	10.3	2.4
CCCCCCCCNC1=CC(=O)CC(C)(C)C1	-0.2	1.8	1.3	0.0	10.3	6.3
O=S(=O)(NCCNS(=O)(=O)c1c(F)cccc1F)c1ccc2c(c1)OCCO2	nt	1.1	-32.7	-1.0	-1.3	0.0
CCN1Cc2nnn(Cc3ccc(C)cc3)c2-c2ccccc2S1(=O)=O	nt	nt	nt	nt	nt	-4.6
CC(C)CN1CN2Cc3ccccc3C2CS1(=O)=O (centres undefined)	nt	nt	nt	nt	nt	-13.3
O=C(CCC1CCCC1)Nc1ccc(C(=O)NCc2cccnc2)cc1	88.8*	-1.7	-19.7	-0.2	8.1	-1.7
N#Cc1nc(-c2cccc(Cl)c2)oc1NCc1cccnc1	8.1	141.0*	-22.4	1.3	13.1	11.3
c1ccc2c(c1)NC1(CCCCCC1)n1c-2nc2ccccc21	-2.2	160.7*	-74.3	0.6	11.7	-1.1
COc1cc2ncc(C(=O)c3ccccc3)c(N3CCN(Cc4ccccc4)CC3)c2cc1OC	11.7	1.3	-7.9	53.6*	4.6	nt
O=C(N/N=C/c1ccc(Cl)cc1Cl)c1cccc(N2CCCC2=O)c1	-3.6	-2.1	-25.5	-1.5	10.3	-2.2
O=C1C2C3C=CC(C4CC34)C2C(=O)N1/N=C/c1ccc(-c2ccc(F)cc2[N+](=O)[O-])o1 (centres undefined)	5.9	-4.7	-10.8	-0.4	32.4*	-12.2
CCN(CC)CCCNc1oc(-c2cccc(Cl)c2)nc1C#N	7.6	134.1*	-25.2	-0.6	0.3	-0.5
Clc1ccc2c(c1)c1cc(Cl)ccc1n2CN1CCOCC1	-5.0	1.7	-8.6	367.4*	9.2	7.7
Cc1nc(N2CCOCC2)c2c(C)c(C(=O)Nc3ccc(F)cc3F)sc2n1	20.2	1.4	5.7	-0.7	37.5*	12.6
COC(=O)c1cc(NC(=O)c2cccc([N+](=O)[O-])c2C)ccc1Cl	1.1	9.7	-9.8	0.8	3.5	-28.2
COC(=O)c1c(NC(C)=O)csc1C	3.3	-1.1	-23.1	-0.9	1.5	12.1
COc1ccc(-c2cc(=NCCCCCC(=O)O)c3cc(C)ccc3o2)cc1	7.5	nt	-30.2	1.5	50.0*	-24.5
O=C(N/N=C/c1cc(Br)c(O)c(Br)c1O)c1ccc2c(c1)OCCO2	11.3	18.6	-15.7	152.1*	31.4*	1.6
O=C(CN(Cc1ccccc1)C(=O)CCC(=O)Nc1nccs1)NCc1ccc(F)cc1	-11.4	-3.9	-25.9	-1.2	-15.7	1.9
SMILES	BJeLR viability	Mtb FBA inh	PrP 5UTR inh	PfHsp40 yeast	GDH-TPI inh	PrPC surface inh
COc1ccc(-c2nc(C#N)c(NCCN(C)C)o2)cc1	-4.3	123.2*	-29.1	-1.1	10.9	0.5
Cc1cc(C)nc(NN2C(=O)/C(=C/c3ccccc3)SC2=S)n1	-1.2	1.3	-21.5	0.3	33.5*	6.8
CCOC(=O)c1c(N)n(-c2ccc(N)cc2)c2nc3ccccc3nc12	-2.3	3.4	-3.0	2.1	25.1	-6.6
CC(C)CN1C(=O)[C@]2(CC(=O)N(C)C2c2ccccc2)c2cc(-n3cc(-c4ccccc4)nn3)ccc21 (some centres undefined)	nt	nt	nt	nt	nt	1.6
Cc1cc(N/N=C/c2ccc(O)cc2O)nc(N2CCOCC2)n1	11.1	-7.7	-11.5	-0.6	69.1*	-6.2
Cc1ccc(/C=N/NC(=O)C2COc3ccccc3O2)s1 (centres undefined)	29.8	-2.1	39.0	-0.6	6.3	3.1
CCn1c(SCC(N)=O)nc2sc3c(c2c1=O)CCCC3	9.2	1.0	-9.1	-0.5	16.9	24.1
O=C(NCCN1CCOCC1)c1ccc2c(c1)N(Cc1ccccc1)CCS2	-3.6	118.2*	-19.8	-0.7	8.9	1.6
CCN(C(=O)CSc1nc2ccccc2c(=O)n1CCOC)C1CCS(=O)(=O)C1 (centres undefined)	-5.0	0.0	-11.8	-0.2	1.2	-3.6
COc1ccc(C(=O)c2c(-c3ccc(OC)cc3)oc3ccc(-c4cc(OC)c(OC)c(OC)c4)cc23)cc1	9.7	9.0	-3.9	-1.3	37.0*	15.8
O=C(COC(=O)Cn1nnc2ccccc21)NC1CCCC1	-13.6	1.1	-28.3	-1.1	-9.2	7.2
CCCOc1ccc(C(=O)NNC(=S)NC(=O)CC)cc1	2.7	-0.8	13.8	115.3*	-4.0	-2.5
COc1ccc(/C=N/NC(=O)c2nc(-c3ccccc3)n(-c3ccccc3)n2)c(O)c1	23.7	17.0	25.9	71.5*	24.5	13.6
O=C(NCc1ccc(F)c(F)c1)C1C2C=CC3(CN(Cc4ccccc4)C(=O)C13)O2 (centres undefined)	nt	nt	nt	nt	nt	-0.8
O=C(NCc1ccc(F)cc1)C1CCCN(c2nc3ccccc3o2)C1 (centres undefined)	nt	nt	nt	nt	nt	8.5
COc1ccc(C(=O)Nc2ccc3ncccc3c2)cc1	-0.2	-2.0	-19.4	-0.2	-4.5	7.1
Cc1ccc(OCCC(=O)OCC(=O)Nc2cc(S(=O)(=O)N(C)C)ccc2C)cc1	5.4	-1.1	-33.8	31.8*	-13.4	-2.0
CN(C)c1ccc(/C=N/n2c(-c3ccccc3Br)n[nH]c2=S)cc1	-9.4	0.0	-6.2	0.7	53.7*	-4.6
C/C(=N\Nc1ccc(C(F)(F)F)cn1)c1ccncc1	3.6	-2.0	-32.1	-0.2	56.1*	0.0
Cc1cc(/C(=N/O)C(C)(C)NO)ccc1Cl	5.0	0.8	8.2	1.4	3.2	-2.5
CC(C)(C)c1ccc(-c2nnc3n2N=C(c2ccc(Cl)cc2)CS3)cc1	nt	nt	nt	nt	nt	-5.6
O=C(O)/C(=C\c1ccc(Cl)cc1)c1ccc(S(=O)(=O)N2CCCC2)s1	nt	1.7	-6.9	-0.6	7.6	-1.0
CC(=O)CC[C@H]1CC[C@]2(CCCN(C(=O)c3ccc4ccccc4n3)C2)O1	nt	nt	nt	nt	nt	6.3
O=c1c2ccccc2oc2cc(NCCCN3CCOCC3)ccc12	-12.5	+	-47.1	-1.7	22.4	1.1
CC(C)CN1C(=O)N2Cc3ccccc3C2CS1(=O)=O (centres undefined)	nt	nt	nt	nt	nt	0.3
COc1ccc2c(c1)[C@H]1[C@H](CO2)[C@H](c2ccccc2)[C@]2(C)C(=O)Nc3ccc(Br)cc3C(=O)N12	nt	3.0	-39.9	1.0	15.5	4.1
O=C(NCCO)c1cc2c([nH]c3ccccc32)c(-c2ccccc2)n1	0.3	24.0	5.8	1.0	18.0	4.0
